Over roughly 5,000 sequences, “log2 normalized fluorescence” has its median near 0.089; the highest 2% begin near 0.81. This is one part of a sample in which the highest values are shown more often than they occur.

For this test, the target named is MYC (p64);MAX (p21), in MYC:MAX (human;human, UniProt P01106-1;P61244-2 1-439;1-151, |). As to the kind of experiment: protein-binding microarray (anti-MAX antibody); PBM: 15 mM Tris-HCl pH 7.5, 100 mM KCl, 0.075% NP40, 7.5 mM beta-mercaptoethanol, 375 ng/ul BSA, 8 ng/ul poly(dA-dT):(dA-dT), 550 ng complex, 60 min, room tempe; high values mean tight binding. The settings on record: protein: recombinant;recombinant; tags: 6xHis;6xHis; copies: 1;1; label: 3' end of printed strand (linker) attached to glass slide; dsDNA, one strand shown. In outline: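 For each of ~5000 unique double-stranded 12-nt sequences, spotted in triplicate on a custom Agilent glass array, binding of His-tagged human MYC:MAX or MAX:MAX dimers is reported as log2 normalized fluorescence. The dimers (550 ng, E. coli-expressed) were incubated for 60 min at room temperature in Tris-KCl buffer, pH 7.5, with NP40, BSA and poly(dA-dT) competitor. Detection used anti-MAX and secondary antibodies with a 543 nm scan.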
Chain of MYC (p64);MAX (p21), in MYC:MAX (P01106 16-454, chain 1 of 2): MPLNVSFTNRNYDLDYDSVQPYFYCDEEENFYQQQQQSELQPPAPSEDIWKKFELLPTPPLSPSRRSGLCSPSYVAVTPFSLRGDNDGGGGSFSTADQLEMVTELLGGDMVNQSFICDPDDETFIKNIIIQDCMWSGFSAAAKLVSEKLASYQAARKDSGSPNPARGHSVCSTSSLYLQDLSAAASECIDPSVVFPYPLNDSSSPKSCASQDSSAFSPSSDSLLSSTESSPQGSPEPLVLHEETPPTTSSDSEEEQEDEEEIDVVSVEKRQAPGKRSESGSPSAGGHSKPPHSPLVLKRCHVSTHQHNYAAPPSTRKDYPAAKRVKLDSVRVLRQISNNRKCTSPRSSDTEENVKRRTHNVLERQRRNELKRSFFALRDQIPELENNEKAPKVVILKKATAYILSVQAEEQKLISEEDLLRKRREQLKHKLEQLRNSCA
Chain of MYC (p64);MAX (p21), in MYC:MAX (P61244 other isoform, or with tags, fused parts or gaps |, chain 2 of 2): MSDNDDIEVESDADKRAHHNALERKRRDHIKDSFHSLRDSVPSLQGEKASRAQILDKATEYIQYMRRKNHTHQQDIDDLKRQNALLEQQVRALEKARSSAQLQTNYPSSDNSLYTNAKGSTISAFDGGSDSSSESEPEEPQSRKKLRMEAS
“CCGGCAATCTAGTCTACTTAATAGCTAAGATTACTATATCGACG”: the binding signal was 0.0163 log2 normalized fluorescence.

On to “CCGGCTGTCATGTGGTATTAATAGCTAAGATTACTATATCGACG”, for which the binding signal is 0.631 log2 normalized fluorescence.

For the sequence “CCGGCTGAAGTTCAGTATTAATAGCTAAGATTACTATATCGACG”, the binding signal was 0.0781 log2 normalized fluorescence.

In the case of “CCGGCTGAAACATCGTATTAATAGCTAAGATTACTATATCGACG”, the binding signal was 0.226 log2 normalized fluorescence.

Regarding “CCGGCTGATGAGCAGTATTAATAGCTAAGATTACTATATCGACG”, the binding signal is -0.0208 log2 normalized fluorescence.

Consider “CCGGCTGAGTTCCCGTATTAATAGCTAAGATTACTATATCGACG”, for which the binding signal is 0.0824 log2 normalized fluorescence.

With “CCGGCTGATCAAGGGTATTAATAGCTAAGATTACTATATCGACG”, the binding signal is 0.0432 log2 normalized fluorescence.

For the sequence “CCGGCTGGCACGTGGTTTTAATAGCTAAGATTACTATATCGACG”, the binding signal is 0.67 log2 normalized fluorescence.

Take “CCGGCTAACACGTGGTATTAATAGCTAAGATTACTATATCGACG”: the binding signal was 0.946 log2 normalized fluorescence.

For “CCGGCTCACACGCGGTTTTAATAGCTAAGATTACTATATCGACG”, the binding signal is 0.822 log2 normalized fluorescence.

For the sequence “CCGGCCGACACATGGTTTTAATAGCTAAGATTACTATATCGACG”, the binding signal was 0.635 log2 normalized fluorescence.

In the case of “CCGGCACTCACGTGGTATTAATAGCTAAGATTACTATATCGACG”, the binding signal is 0.862 log2 normalized fluorescence.

Regarding “CCGGCTGCGACGTGGTATTAATAGCTAAGATTACTATATCGACG”, the binding signal is 0.41 log2 normalized fluorescence.

“CCGGCTAACACGTGGTTTTAATAGCTAAGATTACTATATCGACG”: the binding signal is 1.01 log2 normalized fluorescence.

As for “CCGGCTGACTGTGAGTATTAATAGCTAAGATTACTATATCGACG”, the binding signal is 0.00564 log2 normalized fluorescence.

Consider “CCGGCTGAGGGGAGGTATTAATAGCTAAGATTACTATATCGACG”, for which the binding signal was 0.438 log2 normalized fluorescence.

On to “CCGGCTGAAAGCATGTATTAATAGCTAAGATTACTATATCGACG”, for which the binding signal is 0.491 log2 normalized fluorescence.

In the case of “CCGGCTGAGTCCGCGTATTAATAGCTAAGATTACTATATCGACG”, the binding signal was 0.0725 log2 normalized fluorescence.

As to “CCGGCCTGCACGTGGTATTAATAGCTAAGATTACTATATCGACG”, the binding signal was 0.875 log2 normalized fluorescence.

In the case of “CCGGCTGTCACGTGGTATTAATAGCTAAGATTACTATATCGACG”, the binding signal was 0.706 log2 normalized fluorescence.

As for “CCGGCTGACACGTGGAGTTAATAGCTAAGATTACTATATCGACG”, the binding signal was 0.923 log2 normalized fluorescence.

For “CCGGCTGACACGTGGATTTAATAGCTAAGATTACTATATCGACG”, the binding signal was 0.893 log2 normalized fluorescence.

Regarding “CCGGCGGGCACGTGGGATTAATAGCTAAGATTACTATATCGACG”, the binding signal was 0.986 log2 normalized fluorescence.

“CCGGCTTACACGTGGTTTTAATAGCTAAGATTACTATATCGACG”: the binding signal is 0.721 log2 normalized fluorescence.

On to “CCGGCTGTCAAGTGGCATTAATAGCTAAGATTACTATATCGACG”, for which the binding signal was 0.1 log2 normalized fluorescence.

Consider “CCGGCTGAGCCAATGTATTAATAGCTAAGATTACTATATCGACG”, for which the binding signal was 0.00395 log2 normalized fluorescence.

Consider “CCGGCTGACACGGCGTATTAATAGCTAAGATTACTATATCGACG”, for which the binding signal was 0.188 log2 normalized fluorescence.

With “CCGGCTGTCACGTGGAATTAATAGCTAAGATTACTATATCGACG”, the binding signal was 0.766 log2 normalized fluorescence.

For the sequence “CCGGCTGATGAGGTGTATTAATAGCTAAGATTACTATATCGACG”, the binding signal is -0.000883 log2 normalized fluorescence.

Turning to “CCGGCGTACACGTGGTATTAATAGCTAAGATTACTATATCGACG”, the binding signal was 0.671 log2 normalized fluorescence.

Consider “CCGGCTTGCACGTGGTTTTAATAGCTAAGATTACTATATCGACG”, for which the binding signal is 0.716 log2 normalized fluorescence.

As for “CCGGCTGCCACGACGTATTAATAGCTAAGATTACTATATCGACG”, the binding signal is 0.371 log2 normalized fluorescence.

“CCGGCTGATGGCGGGTATTAATAGCTAAGATTACTATATCGACG”: the binding signal is 0.232 log2 normalized fluorescence.

In the case of “CCGGCTGACACGTGCATTTAATAGCTAAGATTACTATATCGACG”, the binding signal was 0.894 log2 normalized fluorescence.

For “CCGGCTGAGTGACAGTATTAATAGCTAAGATTACTATATCGACG”, the binding signal was 0.00932 log2 normalized fluorescence.

On to “CCGGCTGACTCCAAGTATTAATAGCTAAGATTACTATATCGACG”, for which the binding signal is 0.0835 log2 normalized fluorescence.

Consider “CCGGCAATCACGTGGTATTAATAGCTAAGATTACTATATCGACG”, for which the binding signal was 0.75 log2 normalized fluorescence.

On to “CCGGCTGAAGGGCAGTATTAATAGCTAAGATTACTATATCGACG”, for which the binding signal was -0.0227 log2 normalized fluorescence.

On to “CCGGCTGAGAGTACGTATTAATAGCTAAGATTACTATATCGACG”, for which the binding signal was 0.142 log2 normalized fluorescence.

For the sequence “CCGGCTGAGGCGAAGTATTAATAGCTAAGATTACTATATCGACG”, the binding signal was 0.0114 log2 normalized fluorescence.

As for “CCGGCTGACACGTGGCGTTAATAGCTAAGATTACTATATCGACG”, the binding signal was 0.519 log2 normalized fluorescence.

For the sequence “CCGGCTTACACGTGGAATTAATAGCTAAGATTACTATATCGACG”, the binding signal is 0.667 log2 normalized fluorescence.

“CCGGCTTAATCGTGGTATTAATAGCTAAGATTACTATATCGACG”: the binding signal was 0.374 log2 normalized fluorescence.

As to “CCGGCTGAACCTCAGTATTAATAGCTAAGATTACTATATCGACG”, the binding signal is 0.265 log2 normalized fluorescence.

On to “CCGGCCGACACGTGATATTAATAGCTAAGATTACTATATCGACG”, for which the binding signal is 0.927 log2 normalized fluorescence.

Turning to “CCGGCTGACACGTGAGGTTAATAGCTAAGATTACTATATCGACG”, the binding signal is 0.702 log2 normalized fluorescence.

For the sequence “CCGGCTGAATCAAAGTATTAATAGCTAAGATTACTATATCGACG”, the binding signal is -0.00984 log2 normalized fluorescence.

Turning to “CCGGCTGAAATGCCGTATTAATAGCTAAGATTACTATATCGACG”, the binding signal was 0.0989 log2 normalized fluorescence.

Take “CCGGCTGACACGTGCTATTAATAGCTAAGATTACTATATCGACG”: the binding signal is 0.869 log2 normalized fluorescence.

As to “CCGGCTGACACGTGGCCTTAATAGCTAAGATTACTATATCGACG”, the binding signal is 0.897 log2 normalized fluorescence.

Regarding “CCGGCTTACATGTGGTATTAATAGCTAAGATTACTATATCGACG”, the binding signal is 0.625 log2 normalized fluorescence.

For the sequence “CCGGCAGAAACGTGTTATTAATAGCTAAGATTACTATATCGACG”, the binding signal is 0.573 log2 normalized fluorescence.

As to “CCGGCTGAAACACAGTATTAATAGCTAAGATTACTATATCGACG”, the binding signal was 0.249 log2 normalized fluorescence.

Regarding “CCGGCAGACACGTGGTGTTAATAGCTAAGATTACTATATCGACG”, the binding signal is 0.826 log2 normalized fluorescence.
